Source: PubChem BioAssay (EPA / NIEHS)
Inconclusive results are not listed. More than one record can exist for a structure, and the calls need not agree. Activity calls are given as the source filed them. The calls were made as follows: active = hit-call score of the fitted dose curve at least 0.9, where 1 is the maximum; inconclusive = response in the unintended direction; inactive = score below 0.9.

What was measured:
[1] = target: Cellular tumor antigen p53 (Homo sapiens) (UniProt P04637); test: TOX21_p53_BLA_p2_ratio: Tox21 HCT-116 p53 Agonism Beta-lactamase Assay, Ratio, Phase 2 (AID 2283592)
In short: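 Readout: blue/green (460/530 nm) FRET emission ratio after 2 h CCF4-AM loading at room temperature, excitation 405 nm. HCT116 p53 bla cells, 16 h compound exposure at 37C, 5% CO2; agonist direction fitted against DMSO baseline.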

[2] = TOX21_p53_BLA_p3_viability: Viability Assessment in the Tox21 HCT-116 p53 Agonism Beta-lactamase Assay, Phase 3 (AID 2283593);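 also: cells exposed to compound for 16 h before reading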
In short: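 HCT-116 cells (4000/well) rested 5 h at 37C, then got DMSO compounds by pin tool (217-fold dilution) for 16 h at 37C, 5% CO2. After the bla read, CellTiter-Glo was added and luminescence read at 30 min, room temperature.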

[3] = target: Cellular tumor antigen p53 (Homo sapiens) (UniProt P04637); test: TOX21_p53_BLA_p3_ratio: Tox21 HCT-116 p53 Agonism Beta-lactamase Assay, Ratio, Phase 3 (AID 2283596)
In short: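 Cells were seeded at 4000/well, rested 5 h at 37C, then dosed with DMSO compound solutions (217-fold dilution) for 16 h. CCF4-AM substrate was loaded for 2 h at room temperature, and the 460/530 nm emission ratio was fitted for gain of signal versus DMSO.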

[4] = TOX21_p53_BLA_p4_viability: Viability Assessment in the Tox21 HCT-116 p53 Agonism Beta-lactamase Assay, Phase 4 (AID 2283597);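 also: hits lower the luminescence signal meaning cytotoxicity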
In short: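 ATP content by CellTiter-Glo luminescence, 30 min RT, read after the beta-lactamase ratio step. Cells: HCT116, 4000/well, compound added after 5 h, exposure 16 h at 37C. Signal loss = reduced viability.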

[5] = target: Cellular tumor antigen p53 (Homo sapiens) (UniProt P04637); test: TOX21_p53_BLA_p5_ratio: Tox21 HCT-116 p53 Agonism Beta-lactamase Assay, Ratio, Phase 5 (AID 2283599)
In short: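 HCT-116 cells carrying a p53-inducible beta-lactamase reporter were seeded at 4000 cells/well and dosed after 5 h with compound in DMSO (217-fold dilution). After 16 h at 37C, CCF4-AM substrate was added for 2 h, and the 460/530 nm emission ratio was scored as gain-of-signal versus DMSO.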

[6] = TOX21_p53_BLA_p5_viability: Viability Assessment in the Tox21 HCT-116 p53 Agonism Beta-lactamase Assay, Phase 5 (AID 2283600)
In short: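 ATP luminescence (CellTiter-Glo, 30 min, RT) served as the viability read-out, with loss of signal indicating cytotoxicity. Compounds in DMSO were pinned at a 217-fold dilution onto 4000 cells/well and incubated 16 h, 37C.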

[7] = target: Cellular tumor antigen p53 (Homo sapiens) (UniProt P04637); test: TOX21_p53_BLA_p4_ratio: Tox21 HCT-116 p53 Agonism Beta-lactamase Assay, Ratio, Phase 4 (AID 2283601)
In short: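 HCT116 cells carrying an inducible beta-lactamase reporter were plated at 4000 cells/well, rested 5 h, then exposed to compounds in DMSO (217-fold dilution) for 16 h at 37C. CCF4-AM substrate was loaded 2 h at room temperature; 460/530 nm emission ratio scored gain-of-signal versus DMSO.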

[8] = Tanguay_ZF_120hpf_MORT_legacy: (Legacy) Oregon State University Tanguay Lab 120 Hour Post-fertilization zebrafish Assay for Mortality (AID 2283633);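 as to AC50: fitted as increase in binary mortality versus DMSO negative control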
In short: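 Brightfield scoring of embryo death (binary) at 24 and 120 hpf; static exposure 6–120 hpf, 28C, sealed and foil-covered. Pronase-dechorionated 5D wild-type larvae, single embryo per well. DMSO 0.64% v/v; trimethyltin chloride 5uM positive control.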

[9] = Tanguay_ZF_120hpf_AXIS_legacy: (Legacy) Oregon State University Tanguay Lab 120 Hour Post-fertilization zebrafish Assay for Body Axis Malformation (AID 2283635);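 as to AC50: potency for an increased fraction of larvae scored with body axis malformation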
In short: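 Embryos: 5D wild-type, pronase-dechorionated 4 hpf; static exposure 6–120 hpf, 28C, sealed, dark, 1 embryo/well, 0.64% DMSO. 120 hpf axis malformation scored present/absent; dead embryos excluded. Analysed as gain of signal vs DMSO.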

[10] = Tanguay_ZF_120hpf_EYE_legacy: (Legacy) Oregon State University Tanguay Lab 120 Hour Post-fertilization zebrafish Assay for Eye Malformation (AID 2283636);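 also: binary presence or absence of eye malformation scored by brightfield in 120 hpf larvae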
In short: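 Static waterborne exposure of dechorionated zebrafish embryos (strain Tropical 5D), 6 to 120 hpf, sealed plates at 28C, 0.64% DMSO vehicle. Eye malformation is scored as a binary endpoint, with gain of signal analysed relative to DMSO.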

[11] = Tanguay_ZF_120hpf_SNOU_legacy: (Legacy) Oregon State University Tanguay Lab 120 Hour Post-fertilization zebrafish Assay for Snout Malformation (AID 2283637)
In short: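 Dechorionated zebrafish, individually housed from 6 hpf in covered, sealed wells at 28C with 0.64% DMSO vehicle, were examined at 120 hpf for snout malformation. Responses were binary and analysed positive-direction relative to DMSO.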

[12] = Tanguay_ZF_120hpf_JAW_legacy: (Legacy) Oregon State University Tanguay Lab 120 Hour Post-fertilization zebrafish Assay for Jaw Malformation (AID 2283638);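 as to AC50: active means more embryos with jaw malformation than DMSO controls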
In short: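 Binary jaw-malformation calls at 120 hpf by brightfield imaging; DMSO (0.64% v/v) = baseline. Embryos: 5D wild-type, pronase-dechorionated, one per well from 6 hpf, static exposure, 28C, sealed, dark.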

[13] = Tanguay_ZF_120hpf_SOMI_legacy: (Legacy) Oregon State University Tanguay Lab 120 Hour Post-fertilization zebrafish Assay for Somite Malformation (AID 2283647)
In short: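 Binary brightfield scoring of somite defects at 120 hpf in 5D wild-type larvae; one dechorionated embryo per well, static exposure from 6 hpf, 28C, sealed and dark. Final DMSO 0.64%; trimethyltin chloride 5uM positive control.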

[14] = Tanguay_ZF_120hpf_PFIN_legacy: (Legacy) Oregon State University Tanguay Lab 120 Hour Post-fertilization zebrafish Assay for Pectoral Fin Malformation (AID 2283648);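 also: each larva judged yes or no for fin defect by brightfield with dead larvae skipped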
In short: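 Scoring of pectoral fin malformation was binary, made at 120 hpf on larvae exposed statically from 6 hpf after enzymatic chorion removal. Activity was fitted upward relative to DMSO controls at 0.64% (vol/vol).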

[15] = Tanguay_ZF_120hpf_CFIN_legacy: (Legacy) Oregon State University Tanguay Lab 120 Hour Post-fertilization zebrafish Assay for Caudal Fin Malformation (AID 2283649)
In short: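 Dechorionated 5D wild-type zebrafish, static exposure 6–120 hpf, 28C, sealed and dark, 0.64% v/v DMSO final. Binary fin-malformation call at 120 hpf, brightfield; gain of signal vs DMSO baseline.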

[16] = Tanguay_ZF_120hpf_PIG_legacy: (Legacy) Oregon State University Tanguay Lab 120 Hour Post-fertilization zebrafish Assay for Pigmentation Malformation (AID 2283650)
In short: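 Endpoint is incidence of abnormal pigmentation at 120 hpf in dechorionated 5D zebrafish exposed singly from 6 hpf at 28C, DMSO vehicle at 0.64%. Embryos dying by 24 or 120 hpf are excluded from scoring.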

[17] = Tanguay_ZF_120hpf_BRAI_legacy: (Legacy) Oregon State University Tanguay Lab 120 Hour Post-fertilization zebrafish Assay for Brain Malformation (AID 2283641)
In short: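 Read-out: binary brain morphology call at 120 hpf (brightfield), fitted in gain-of-signal direction vs DMSO. Wild-type Tropical 5D embryos, static exposure, 28C, 0.64% DMSO final; 5uM trimethyltin chloride as positive control.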

[18] = Tanguay_ZF_120hpf_OTIC_legacy: (Legacy) Oregon State University Tanguay Lab 120 Hour Post-fertilization zebrafish Assay for Otic Vesicle Malformation (AID 2283639)
In short: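 Statically exposed wild-type 5D zebrafish embryos, kept sealed and dark at 28C through 120 hours post fertilization, were examined by brightfield microscopy for otic vesicle defects. Responses were recorded as present or absent and analysed relative to DMSO.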

[19] = Tanguay_ZF_120hpf_YSE_legacy: (Legacy) Oregon State University Tanguay Lab 120 Hour Post-fertilization zebrafish Assay for Yolk Sac Edema (AID 2283634);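 as to AC50: actives raise the incidence of yolk sac edema above the DMSO baseline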
In short: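 Binary brightfield scoring of yolk sac edema at 120 hpf; DMSO baseline, gain-of-signal fitting. Dechorionated 5D larvae, one per well, static exposure 6–120 hpf, 28C, 0.64% DMSO. Dead embryos not scored.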

[20] = Tanguay_ZF_120hpf_PE_legacy: (Legacy) Oregon State University Tanguay Lab 120 Hour Post-fertilization zebrafish Assay for Pericardial Edema (AID 2283640)
In short: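 Static waterborne exposure, 5D wild-type embryos, 28C, to 120 hpf; final DMSO 0.64% (vol/vol). Binary PE call at 120 hpf by brightfield; fitted upward vs DMSO baseline. 5uM trimethyltin chloride as positive control.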

Measured: AC50

Sequence of Cellular tumor antigen p53 (Homo sapiens) (P04637 whole entry, looked up): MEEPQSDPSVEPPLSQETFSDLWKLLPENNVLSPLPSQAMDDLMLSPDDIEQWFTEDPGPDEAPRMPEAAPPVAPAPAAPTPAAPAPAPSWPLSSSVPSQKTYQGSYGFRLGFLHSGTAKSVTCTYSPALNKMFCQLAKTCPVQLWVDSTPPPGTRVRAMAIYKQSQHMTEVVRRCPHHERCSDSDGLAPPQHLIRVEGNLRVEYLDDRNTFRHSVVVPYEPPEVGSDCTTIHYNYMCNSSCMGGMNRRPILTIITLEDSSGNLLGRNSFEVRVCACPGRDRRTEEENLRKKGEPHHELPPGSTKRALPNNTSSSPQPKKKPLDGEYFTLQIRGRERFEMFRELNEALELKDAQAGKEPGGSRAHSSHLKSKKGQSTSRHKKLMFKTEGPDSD

N[C@@H](Cc1cc(I)c(Oc2ccc(O)c(I)c2)c(I)c1)C(=O)O
inactive: [1] | [2] | [3] | [4] | [5] | [6] | [7] | [13] | [14] | [15]
active: [1] 33.6 µM | [5] 36.8 µM | [7] 34.8 µM | [8] 0.233 µM | [9] 0.000818 µM | [10] 0.00251 µM | [11] 0.00111 µM | [12] 0.00171 µM | [16] 0.00051 µM

CCCCC(CC)COC(=O)c1ccccc1C(=O)O (stereo not drawn)
not listed: [13] | [14] | [15] | [18] | [19] | [20]
inactive: all other assays above

CCN(Cc1c(F)cccc1Cl)c1c([N+](=O)[O-])cc(C(F)(F)F)cc1[N+](=O)[O-]
active: [4] 26.3 µM
not listed: [17] | [19] | [20]
inactive: all other assays above

C#CCOC(=O)[C@@H](C)Oc1ccc(Oc2ncc(Cl)cc2F)cc1
not listed: [14] | [15] | [17] | [20]
inactive: all other assays above

S=C(S)NCCNC(=S)S.[Mn+2].[S-]C([S-])=NCCN=C([S-])[S-].[Zn+2]
inactive: [8] | [9] | [10] | [11] | [12] | [18] | [17] | [13] | [14] | [15] | [16]

CCOC(=O)C(C)Oc1ccc(Oc2nc3ccc(Cl)cc3o2)cc1 (stereo not drawn)
not listed: [3] | [4] | [7] | [15] | [19] | [20]
inactive: all other assays above

CCCCOC(=O)C(C)Oc1ccc(Oc2ccc(C(F)(F)F)cn2)cc1 (stereo not drawn)
not listed: [1] | [15] | [17] | [19] | [20]
inactive: all other assays above

CCCOC(=O)c1ccc(C(=O)OCCC)nc1
active: [8] 5.38 µM | [9] 0.968 µM
not listed: [1] | [6] | [13] | [15] | [17] | [19] | [20]
inactive: all other assays above

c1ccc2[nH]c(-c3cscn3)nc2c1
inactive: [8] | [19] | [9] | [10] | [11] | [12] | [18] | [17] | [14] | [16]

CCNc1nc(N)nc(Cl)n1
not listed: [2] | [4] | [20]
inactive: all other assays above

CCCCOCCOCCOCc1cc2c(cc1CCC)OCO2
active: [8] 5.13 µM | [19] 28.3 µM | [9] 25.5 µM | [11] 7.01 µM | [15] 10.7 µM
inactive: [10] | [12] | [18] | [17] | [13] | [14] | [16]

COC(=O)c1ccccc1C(=O)O
not listed: [1] | [2] | [5] | [7] | [10] | [14] | [18]
inactive: all other assays above

COc1nc(C)nc(NC(=O)NS(=O)(=O)c2ccccc2OCCCl)n1
inactive: [1] | [3] | [4] | [5] | [7]

COC(=O)CSc1cc(N=c2sc(=O)n3n2CCCC3)c(F)cc1Cl
inactive: [1] | [2] | [4] | [6] | [8] | [10] | [11] | [12] | [17] | [14] | [16]

N#CSCSc1nc2ccccc2s1
inactive: [9] | [10] | [11] | [12] | [18] | [17] | [13] | [14] | [15] | [16]
active: [8] 0.539 µM
